HT1080-NT tox: kills 2HG-producing HT-1080-NT fibrosarcoma cells. AID 686970. Potency, µM (highest dose often 46.1 µM), without a hit: at the highest dose activity, negative = less viability, actives largely listed as cytotoxic. 1.6% of 360,000 active. HT-1080-NT fibrosarcoma viability, CellTiter-Glo ATP luminescence, 48 h;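 also: NT is the 2HG producing partner of a matched IDH1 knockdown line; potency is read from the fitted curve at half-maximal effect; 0% = DMSO-treated cells and -100% = media-only wells without cells; nearly all actives have a fitted effect of over 55% in size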
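Compounds were tested in concentration-response format on HT-1080-NT cells for 48 hours at 37 degrees C. Cell viability came from CellTiter-Glo luminescence; curves were classified by r2, response magnitude and activity.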
DT40 TDP1 no CPT: qHTS for Inhibitors of human tyrosyl-DNA phosphodiesterase 1 (TDP1): qHTS in cells in absence of CPT; DT40 Tdp1-/- hTDP1 cells, no CPT, ATP luminescence, 48 h; Potency, µM (doses to about 46.2 µM), for the others: at the highest dose activity change, negative = growth inhibition, usual class: inhibitors; 15% of 420,000 active; AID 686978, 2013; also: potency is read from the fitted curve at half-maximal effect; nearly all actives have a fitted effect of over 55% in size
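Chicken DT40 Tdp1-/- cells complemented with human TDP1, screened without camptothecin (DMSO vehicle only), 400 cells/well. Compounds pin-transferred, cells incubated at 37 °C for at least 48 hr. Growth read as ATP-dependent luminescence (CellTiter-Glo, 30 min at RT).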
TDP1 cell CPT: DT40-hTDP1 cell growth loss with CPT. chicken DT40 Tdp1-/-;hTDP1 cells + 20 nM CPT, ATP luminescence, 48 h. Potency, µM (doses to about 46.2 µM), for the others: at the top dose activity change, negative = growth inhibition, most hits filed as inhibitors. 12% of 420,000 active. AID 686979; also: potency is read from the fitted curve at half-maximal effect; nearly all actives have a fitted effect of over 55% in size
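Chicken DT40 Tdp1-/- cells stably complemented with human TDP1 were seeded at 400 cells/well in medium containing 20 nM camptothecin, exposed to pin-transferred compounds, and grown at 37 °C for at least 48 hr. Viability was read as ATP luminescence.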
IL1B secr inh: inflammasome signaling inhibition, IL-1 beta readout. THP-1 LPS/ATP IL-1B secretion, AlphaLISA, 16 h; active compounds read low. activity change, % at 57.5 µM. 4.7% of 360,000 active; in the data active = activity change below about -50%; inconclusive = mostly about -30% to -49%
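THP-1 cells pretreated 1 hr with compounds (up to 57.5 uM final), then stimulated with LPS (250 ng/mL final) plus ATP (1.25 mM final); secreted IL-1B measured by AlphaLISA after 16 hr, decreased signal indicating inhibition.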
HT1080 IDH1KD tx: HT-1080 IDH1 knockdown cell toxicity (counter line); HT-1080 IDH1 knockdown viability, ATP luminescence, 48 h; 2% of 360,000 active; AID 686971; Potency, µM (doses to about 46.1 µM), inactives show at the top dose activity, negative = toxicity, most hits filed as cytotoxic;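 also: potency is read from the fitted curve at half-maximal effect; 0% = DMSO wells and -100% = cell-free medium wells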
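% activity derives from luminescence (CellTiter-Glo), normalised to DMSO and no-cell wells. HT-1080-IDH1KD cells, 750/well, had 48 h compound exposure at 37 °C.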
The depositor's hits bear a star; i = inactive; u = inconclusive; x = no result shown; [ ] = dose if it differs, or a comment. Sampled rows, rich in hits. Any-hit rate of the full collection: about 19%. Unless noted, calls follow the shape of the dose curve; as a rule, active = well fitted curve in the direction sought with a large enough effect; inconclusive = small, poorly fitted or top-dose-only effect, or another doubt; inactive = no such curve, though single readings can be large; an effect the other way counts as inactive or inconclusive. Unless noted, % is scaled to controls: 0 for no effect and ±100 for the full control effect.

SMILES | HT1080-NT tox | DT40 TDP1 no CPT | TDP1 cell CPT | IL1B secr inh | HT1080 IDH1KD tx
N/C(=N\OC(=O)c1cc(-c2ccccc2)nc2ccccc12)c1ccccn1 | 9% | 12µM* | 13µM* | -26 | 5%
Cc1ccccc1OC(=O)c1nc(SCc2ccccc2F)ncc1Cl | x | -11% | -7% | x | x
O=C1/C(=C/c2cccnc2)SC(=S)N1Cc1ccco1 | -18% | 21µM* | 23µM* | -97* | u
O=C(Nc1ccccc1)c1cc2ccccc2s1 | u | -24% | 1% | 19 | -20%
NC(CCc1ccccc1)c1csc(NC(=O)NCCc2ccccc2)n1 (stereo not drawn) | 16µM* | u | 23µM* | u | 16µM*
CCN1CCN(CCCNC(=O)CN2C(=O)c3cccnc3Oc3ccc(Cl)cc32)CC1 | -3% | 6% | -11% | -3 | 17%
CN(CC(=O)Nc1ccc(N2CCOCC2)cc1)C(=O)Cc1ccccc1 | 0% | -23% | u | 3 | 12%
CCn1cc(C(=O)O)c(=O)c2cc(F)c(N/N=C/c3ccccc3)cc21 | -4% | 13µM* | u | 0 | -18%
COCc1c(C(=O)N2CCN(Cc3ccc4c(c3)OCO4)CC2)oc2ccccc12 | -2%[9.24 µM] | u | u | -3 | -1%
O=C(NCSc1ccccc1)c1ccccc1 | 3% | -28% | u | 1 | 1%
O=C(CCn1c(=O)c2ccccc2n(CC(=O)NC2CCCC2)c1=O)NCc1ccco1 | 12% | -10% | -10% | -29 | 11%
Cc1ccc(F)cc1C(=O)N1CCCC(C)(C(=O)NS(=O)(=O)C2CC2)C1 (stereo not drawn) | 24% | 2.6µM* | u | 17 | 19%
COc1cc(Nc2nc3c(N)cc(C(F)(F)F)cc3nc2-c2ccccc2)cc(OC)c1OC | -5% | 13µM* | u | 7 | -22%
Cc1ccc(C(=O)N/N=C\c2ccc(Br)o2)o1 | 14% | 2% | -12% | -28 | 19%
Nc1ncnc2c1ncn2C1OC(CO)C2OC21 (stereo not drawn) | u | -16% | -12% | 0 | 16%
O=C(Cn1c(=O)c2cccn2c2ccc(F)cc21)N1CCN(c2ccccc2F)CC1 | x | -20% | -19% | x | x
FC(F)(F)c1cccc(N2CCN(C(=S)NC3CCCCC3)CC2)c1 | -27% | 23µM* | u | 7 | u
COc1ccc(-c2c(N)n[nH]c2C)cc1OC | 19% | 15% | 8% | 0 | 2%
Cc1ccccc1-c1nc(CN2CCC(C(=O)NCCCN3CC(C)CC(C)C3)CC2)c(C)o1 (stereo not drawn) | -17% | u | 23µM* | -6 | -28%
COc1cccc(S(=O)(=O)N(C)C[C@@H]2Oc3cc(Br)ccc3S(=O)(=O)N([C@@H](C)CO)C[C@@H]2C)c1 | -2% | 26µM* | u | -11 | -14%
O=C(CCCN1CCC(C(O)c2ccc(F)cc2)CC1)c1ccc(F)cc1 (stereo not drawn) | x | u | -29% | -17 | x
Cc1cccc(N/C(N)=N/c2nc(CSc3ccc(Cl)cc3)cc(=O)[nH]2)c1 | 0% | 9.2µM* | 8.2µM* | 13 | -3%
CC(C)C[C@H](NC(=O)N1CCCCCC1)C(=O)N[C@H](Cc1cn(C)c2ccccc12)C(=O)N[C@H](Cc1ccccn1)C(=O)O | x | 0% | -2% | x | x
CCCc1cc(=O)oc2cc(C)cc(OCC(=O)N3CCC(C(N)=O)CC3)c12 | 13% | -2% | 15% | 12 | 9%
CCOc1ccccc1/C=C/C(=O)c1ccc(Cl)cc1 | -1% | 16µM* | u | i | 1%
SMILES | HT1080-NT tox | DT40 TDP1 no CPT | TDP1 cell CPT | IL1B secr inh | HT1080 IDH1KD tx
CCCCN(Cc1ccco1)C(=O)c1cc2c(=O)[nH]c3ccc(C)cc3c2s1 | -2% | u | u | 67 | -16%
O=C(Cn1c(NCCO)nc2ccccc21)Nc1ccc2c(c1)OCCCO2 | 3% | -11% | -3% | 2 | -3%
O=C(CSc1ccccn1)Nc1ccc(F)c([N+](=O)[O-])c1 | -13% | u | u | -76* | -3%
CC(C)c1ccc(NC(=O)CN2C(=O)c3cccc4cccc2c34)cc1 | x | -7% | -17% | x | x
c1ccc2c(c1)ncn2CCC1CCCCC1 | -13% | 21µM* | 26µM* | -1 | -2%
Cc1cc(C)cc(NC(=O)Cc2noc3ccccc23)c1 | x | -10% | -19% | x | x
CCCC1=C(C(=O)OCC)C(c2ccc(N(C)C)cc2)n2ncnc2N1 (stereo not drawn) | -14% | 26µM* | u | 17 | -23%
COc1ccc(-c2nc(SCCOc3cc(C)ccc3C(C)C)n3[nH]c(=O)cc3n2)cc1 | x | 18µM* | u | x | x
Cc1cc(C)cc(OCC(=O)Nc2cccc(-c3nnc(-c4ccco4)o3)c2)c1 | -2% | u | u | 0 | 10%
O=C(C[C@H]1C[C@H](C(=O)N2CCCCC2)[C@@]2(CCc3ccccc3)c3[nH]c4ccc(Cl)cc4c3CCN2C1=O)NCCc1ccccn1 | 10% | 18µM* | u | 0 | -1%
COc1ccc(OC)c(NC(=O)[C@@]2(CC(=O)O)CC(/C=C/c3ccccc3)=NO2)c1 | 19% | 24% | -4% | 55 | 8%
Cc1c2c(=O)n(-c3nc4ccccc4s3)nc-2cc(O)n1Cc1ccccc1 | 2% | 15µM* | 21µM* | 0 | -7%
Cc1ccc(-c2nc3ccc(C)cn3c2CC2CCCCC2)cc1 | -3% | 16µM* | u | 18 | -6%
CN(Cc1ccccc1)C(=O)c1ccccc1-c1ccccc1 | -15% | u | 4% | -27 | -14%
O=[N+]([O-])c1ccc(O)c(C2=NNC(c3ccccc3F)C2)c1 (stereo not drawn) | 21µM* | 16µM* | 23µM* | -58* | u
Cc1ccc(N(CC(=O)N2CCN(c3cc(C)ccc3C)CC2)S(=O)(=O)c2c(C)nn(C)c2C)cc1 | x | 16µM* | 21µM* | x | x
CC(=O)N/C(=C\c1ccc(Br)s1)C(=O)O | 9% | 7% | -4% | -7 | 4%
NC(=O)Cn1cc(C(=O)c2cccs2)c2ccccc21 | 7% | 3% | 9% | 18 | 2%

From PubChem BioAssay
